# Out of some 1,400 compounds screened, fewer than 10 were called active. These entries were drawn from the full list. Unmarked numbers belong to inactive results.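 How the source made its calls: active means fluorescence-lowering compounds whose fitted half-maximal concentration is at or below ten times the highest valid dose tested; inconclusive means flat curve at 30 to 70% inhibition, or poor fit; inactive means the rest.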
# Target: Histone deacetylase 3 (Homo sapiens) (UniProt O15379)
# Assay: HDAC3 deacetylase inhibitors, dose response, counter-screen for JMJD2C/GASC1 demethylase inhibitor project, biochemical, fluorescence, cherry-picked samples (AID 485318);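 further: enzyme preincubated with compound before substrate and trypsin were added; 0% = neutral control wells and -100% = SAHA positive control wells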
# Details: recombinant HDAC3, fluorogenic peptide/trypsin coupled; series mostly up to 12 µM; activity change, negative = inhibition: at the top concentration
# Chain of Histone deacetylase 3 (Homo sapiens) (O15379 whole entry, looked up): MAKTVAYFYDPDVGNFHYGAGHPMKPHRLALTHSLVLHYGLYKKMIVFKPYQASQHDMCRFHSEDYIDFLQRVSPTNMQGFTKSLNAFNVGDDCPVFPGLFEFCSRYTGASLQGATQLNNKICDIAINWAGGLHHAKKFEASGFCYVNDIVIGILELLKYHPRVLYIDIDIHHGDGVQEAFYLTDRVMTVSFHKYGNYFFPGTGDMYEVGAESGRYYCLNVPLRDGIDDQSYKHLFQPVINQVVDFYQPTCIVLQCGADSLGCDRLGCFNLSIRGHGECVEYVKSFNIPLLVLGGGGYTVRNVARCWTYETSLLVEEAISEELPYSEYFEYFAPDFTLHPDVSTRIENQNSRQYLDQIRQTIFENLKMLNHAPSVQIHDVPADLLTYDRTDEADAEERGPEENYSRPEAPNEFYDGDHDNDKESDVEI
row,Structure (SMILES),"activity change, negative = inhibition [%]"
1,CC(=O)C1=C(c2ccccc2)N(C(C)=O)n2c(C)nnc2S1,-0.262
2,CC1=C(C(=O)OCC2CCCO2)C(c2ccccc2OC(C)C)C2=C(CC(c3ccco3)CC2=O)N1 (centres undefined),-0.466
3,Cc1occc1-c1nnc(SCC(=O)Nc2ccccc2)n1C(C)c1ccccc1 (centres undefined),0.434
4,CCN(Cc1nc(-c2ccccc2)no1)C(=O)c1ccco1,-0.489
5,Cc1nnc(N2C(=O)C(=O)/C(=C(/O)c3ccc4c(c3)CC(C)O4)C2c2ccccc2F)s1 (centres undefined),0.641
6,CCC(C(=O)NCCCc1ccccc1)c1ccccc1 (centres undefined),0.435
7,COCCCNC(=O)C1CCN(C(=O)Nc2ccc(Cl)cc2)CC1,-0.45
8,COC(=O)[C@]1(C)N[C@H](CN(C)S(=O)(=O)c2ccc(F)cc2)[C@@H]2C(=O)N(C)C(=O)[C@@H]21,-0.842
9,CC(=O)N1CCN(c2ccc(NC(=O)c3ccc4ccccc4c3)cc2)CC1,0.314
10,CCN(CC)C(CNS(=O)(=O)c1ccc(Cl)cc1)c1ccccc1 (centres undefined),-0.496
11,CCNC(=S)NC(=NCc1cccnc1)Nc1nc(C)cc(C)n1,0.0784
12,Cc1ccc(N2NC3(CCN(C(N)=O)CC3)NC2=O)cc1,-0.0157
13,C=CCNC(=S)NNC(=O)COc1cccc(Cl)c1,-0.462
14,O=C(O)c1ccccc1OCCOc1ccccc1C(=O)O,0.223
15,O=C1NCCC/C1=N/Nc1ccc(F)cc1,0.198
16,CC(C)NC(=O)N(C)C[C@H]1Oc2ccc(NS(=O)(=O)c3ccccc3)cc2C(=O)N([C@H](C)CO)C[C@H]1C,0.293
17,COc1ccc(-n2cc(C(=O)O)c3ccccc3c2=O)cc1,0.371
18,O=C(C1CCCCC1)N1CCC(c2nc3c(nnn3Cc3c(F)cccc3Cl)c(=O)[nH]2)CC1,-0.334
19,Cc1ccc(C)c(Cn2c(C(=O)OC(C)C)cc3c2ccn3C)c1,-0.102
20,NC(=O)COc1cccc2cccnc12,0.026
21,Cn1c(=O)c2[nH]c(=O)cnc2n(C)c1=S,0.57
22,Cn1nc(N)nc1N1CCN(c2ccc(F)cc2)CC1,0.182

row,Structure (SMILES),"activity change, negative = inhibition [%]"
1,NS(=O)(=O)c1ccc(CNC(=S)Nc2ccc(F)c(Cl)c2)cc1,0.414
2,O=C(O)c1ccc2c(c1)C(=O)N(CCC1=CCCCC1)C2=O,0.227
3,CC(C)N(Cc1ccccc1)C(=O)COC(=O)c1ccc2c(c1)OCCO2,-0.449
4,NC(=O)NC(=O)CSc1nnc(-c2ccco2)n1Cc1ccccc1,0.0902
5,O=C(OCc1nnc(-c2ccccc2)o1)c1cc(S(=O)(=O)N2CCOCC2)c(Cl)cc1Cl,-0.233
6,COc1ccc(C)cc1NC(=O)CN(C)S(=O)(=O)c1ccc2c(c1)CC(C)N2C(C)=O (centres undefined),0.478
7,OC[C@H]1O[C@@H]2O[C@H]3[C@H](O)[C@@H](O)[C@@H](O[C@H]4[C@H](O)[C@@H](O)[C@@H](O[C@H]5[C@H](O)[C@@H](O)[C@@H](O[C@H]6[C@H](O)[C@@H](O)[C@@H](O[C@H]7[C@H](O)[C@@H](O)[C@@H](O[C@H]1[C@H](O)[C@H]2O)O[C@@H]7CO)O[C@@H]6CO)O[C@@H]5CO)O[C@@H]4CO)O[C@@H]3CO,-0.216
8,Cc1ccc(C(=O)NCC(=O)OCC(=O)Nc2ccc(Cl)cc2C(F)(F)F)cc1C,-0.15
9,O=c1[nH]cnc2c1c(-c1ccccc1)cn2-c1ccccc1,0.0419
10,Cc1nc2nc(C)c(CCC(=O)NCc3ccc4c(c3)OCO4)c(C)n2n1,0.43
11,O=c1[nH]cc(N2CCCCCC2)c(=O)[nH]1,-0.0271
12,O=C(NCc1nnc(SCC(=O)N2CCCCC2)o1)c1c(F)cccc1F,-0.609
13,O=C(c1cccs1)N1CCN(S(=O)(=O)c2ccc(F)cc2)CC1,0.208
14,O=C(CSc1nnnn1-c1ccc(Cl)cc1)N1CCc2ccccc2C1,-0.296
15,CN(C)c1ccc(C(=O)OCC(=O)N2CCCC2)cc1,0.251
16,Cc1ccc(S(=O)(=O)NCCC(=O)OCC(=O)Nc2ccccc2Cl)cc1,0.205
17,Cc1ccc(S(=O)(=O)NC(=O)NCc2ccc(Cl)cc2)cc1,-0.66
18,O=c1cc(N/N=C/c2ccccc2)[nH]c(=O)[nH]1,-0.139
19,COc1ccc(NC(=O)N(C)C[C@H]2Oc3c(NS(=O)(=O)c4cccs4)cccc3C(=O)N([C@H](C)CO)C[C@@H]2C)cc1,0.309
20,COCCCNC(=S)NNC(=O)c1ccccn1,0.84
21,Cc1ccc(OCCSc2nnc(-c3cccs3)n2C)cc1,-0.407
22,CCCC(=O)Nc1ccc(Oc2ccc(NC(=O)CCC)cc2)cc1,0.3

row,Structure (SMILES),"activity change, negative = inhibition [%]"
1,COCCCn1c(SCC(=O)NCc2ccco2)nc2sc3c(c2c1=O)CCC3,0.159
2,CC(C)(C)c1ccc(-c2csc(NNC3=NCCCCC3)n2)cc1,-9.81
3,CC(OC(=O)c1ccc([N+](=O)[O-])s1)C(=O)Nc1ncc(Cl)cc1Cl (centres undefined),0.0687
4,O=C(c1ccc(Cn2cc([N+](=O)[O-])cn2)o1)N1CCCCCC1,0.287
5,COc1ccccc1C(=O)OCc1c(-c2ccccc2)ncc2ccccc12,-0.395
6,Cc1ccc2nc(-c3cccc(NS(C)(=O)=O)c3)cc(-c3ccccc3)c2c1,0.133
7,COC(=O)C1=C(C)N(CCc2cc(OC)c(OC)c(OC)c2)C(=O)N[C@H]1c1cccs1,0.535
8,COc1ccc(CNCC(=O)Nc2sccc2C#N)cc1,-0.369
9,Cc1nn(-c2cccc(C(=O)O)c2)c(C)c1Oc1ccccc1O,-0.0812
10,CCSCC1COC(c2cccn2Cc2ccc(C)cc2)=N1 (centres undefined),0.82
11,COC(=O)CCC(=O)N1CCOCCOCCN(C(=O)CCC(=O)OC)CCOCCOCC1,0.687
12,O=C1c2sc3nc4c(c(=O)n3c2C(=O)N1c1ccccc1)CCC4,0.641
13,CC(=O)OC(C(=O)NCc1ccc2c(c1)OCO2)c1ccccc1Cl (centres undefined),-0.735
14,CCC(=O)Nc1cc2c(cc1C(=O)CC)OCCO2,-0.0822
15,CCOC(=O)c1cc2n(n1)C(C(F)(F)F)CC(C)N2 (centres undefined),0.00685
16,CCCCNC(=O)c1nn2cc(Br)cnc2c1Br,0.783
17,Clc1ccc(N=c2ssnc2Cl)nc1,0.426
18,O=C(c1ccsc1)N1CCN(C(=O)c2cccs2)CC1,0.464
19,COc1ccc2sc(-c3ccc(S(C)(=O)=O)cc3)c(C#CCO)c2c1,-0.136
20,COc1ccc(CCN=C(NS(=O)(=O)c2ccc(Cl)cc2)c2ccccc2)cc1,0.401
21,CCN(CC)CCSc1nc2ccccc2c(=S)n1-c1ccccc1,-0.421
22,O=C(Cn1nc(-c2ccc(Cl)cc2)ccc1=O)NCC1COCCO1 (centres undefined),-0.234

row,Structure (SMILES),"activity change, negative = inhibition [%]"
1,CCC(C)(C)NC(=O)C(c1ccc(C)o1)N(Cc1cccs1)C(=O)Cn1nnc2ccccc21 (centres undefined),-0.314
2,CCC(=O)N1CCc2cc(Br)cc(S(=O)(=O)CC(=O)OC)c21,0.319
3,CCN(CC(=O)Nc1ccc2c(c1)OCCO2)C(=O)CC1CCCC1,0.513
4,O=C(CSc1nc(O)c(Cc2ccccc2)c(=O)[nH]1)c1ccccc1,-0.826
5,Cc1ccc(CSc2ncnc3onc(C)c23)cc1,-0.218
6,CCOC(=O)c1c(NC(=O)c2cc(-c3ccc(O)cc3)on2)sc(C(C)=O)c1C,0.792
7,C[C@@H](CN1CCC[C@H]1CN1C(N)=NC[C@@H]1Cc1ccccc1)N1C[C@@H](Cc2ccccc2)N(CCc2ccc(Cl)c(Cl)c2)C1=N,-0.0869
8,O=C(CSc1nc(-c2ccco2)cc(C(F)(F)F)n1)Nc1ccc(C(=O)N2CCCCC2)cc1,-1.01
9,COc1cccc(OC)c1C(=O)NC(=S)N1CCOCC1,0.0161
10,COc1cccc(-n2nnc3c(=O)n(Cc4ccccc4F)cnc32)c1,-0.245
11,CCn1c(SCC(=O)NCc2ccco2)nnc1-c1cccs1,-0.00731
12,CSc1nc(N)nc2c1ncn2CC(=O)N[C@H](C)c1cccc2ccccc12,-0.21
13,COC(=O)C1=C(C)N(Cc2ccccc2)C(=NCCc2c[nH]c3ccccc23)N[C@H]1c1ccccc1,0.954
14,CC(=O)c1c(C)[nH]c(C(=O)NCCC2=CCCCC2)c1C,0.207
15,COc1ccc(S(=O)(=O)Nc2ccc3c(c2)CC(=O)N([C@@H](C)CO)C[C@H](C)[C@@H](CN(C)S(=O)(=O)c2ccc(F)cc2)O3)cc1,-0.0258
16,COc1ccccc1NC(=O)COC(=O)c1[nH]c(=O)[nH]c(=O)c1N,-0.201
17,Cc1cccc(N2CC(C(=O)Nc3nnc(SCC(=O)Nc4nccs4)s3)CC2=O)c1 (centres undefined),0.958
18,CN(C)c1nc(C(=O)Nc2ccccc2)nc(N(C)C)n1,0.331
19,CCOc1ccc(-c2nc(CSCC(=O)NC3CCCc4ccccc43)c(C)o2)cc1 (centres undefined),0.296
20,Cc1cc2cc3c(cc2nc1SCC(=O)N1CCOCC1)OCO3,0.249
21,CC(C)(C)OC(=O)CNC(=O)c1[nH]cnc1C(=O)N[C@@H](CCCCN)C(=O)OC(C)(C)C,0.233
22,COc1ccc(OC)c(Nc2nnc(C)c(=O)[nH]2)c1,-0.0817

row,Structure (SMILES),"activity change, negative = inhibition [%]"
1,O=C(O)CCCNC(=O)c1cccc(C(=O)NCCCC(=O)O)n1,1.32
2,O=C(O)c1cc(O)c2c(c1)[C@@H]([C@H]1c3cc(C(=O)O)cc(O)c3C(=O)c3c(O[C@@H]4O[C@H](CO)[C@@H](O)[C@H](O)[C@H]4O)cccc31)c1cccc(O[C@@H]3O[C@H](CO)[C@@H](O)[C@H](O)[C@H]3O)c1C2=O,0.118
3,CN(C)CCNC(=O)c1onc(CSc2ccncc2)c1C(=O)NCCN(C)C,-0.121
4,N#CC(C(=O)NCCc1ccccc1)c1nc2ccccc2nc1N1CCOCC1 (centres undefined),-0.358
5,COc1ccc(NC(=O)CNC(=O)c2nn(-c3ccc(OC)c(Cl)c3)c(=O)c3ccccc23)c(OC)c1,-0.0159
6,Cc1ccc(-c2noc(C3CCN(S(C)(=O)=O)CC3)n2)o1,-0.331
7,Cc1nnc(N2C(=O)c3cccc4c([N+](=O)[O-])ccc(c34)C2=O)s1,0.858
8,CCOC(=O)CCCCCC(=O)Nc1ccc2c(c1)CC(=O)N([C@@H](C)CO)C[C@H](C)[C@@H](CN(C)C(=O)Nc1ccc3c(c1)OCO3)O2,-0.431
9,CSc1ccccc1C(=O)Nc1ccc(C)c(C)c1,-0.311
10,CC(C)N(C(=O)[C@H]1CC(CC(=O)NCc2cccc(C(F)(F)F)c2)C(=O)N2CCc3c([nH]c4ccccc34)[C@]12C)C(C)C (some centres undefined),-0.336
11,N#Cc1ccc(C23OCCN2CCn2nc4ccccc4c23)cc1 (centres undefined),0.331
12,CCc1ccc(NC(=O)C/C(C)=N/NC(=O)COc2ccc(C)cc2Br)cc1,0.354
13,COc1ccc(-c2csc(NNC3=NCCCCC3)n2)cc1,0.716
14,CC1(C)C2CCC1(CS(=O)(=O)N1CCN(c3ccccc3F)CC1)C(=O)C2 (centres undefined),0.137
15,Cc1ccc(O)c(C(=O)c2cc(C#N)c(=O)n(CC3CCCO3)c2)c1 (centres undefined),-0.325
16,CCOC(=O)c1ccc2c(c1)nc(COc1ccc3ccccc3c1)n2CC,0.593
17,O=C(NCc1ccccn1)c1ccc(OC2CCN(Cc3cccs3)CC2)cc1,-0.641
18,CCOC(=O)c1sc(Nc2nc(OC)cc(OC)n2)nc1C,-0.509
19,CN(C)C(=O)c1cccc(-c2csc(N3CCC(C(N)=O)CC3)n2)c1,0.16
20,COc1ccc(-c2ccc3oc(-c4ccsc4)cc(=O)c3c2)cn1,0.0488
21,COc1ccc(CCNC(=O)c2cccc(NS(=O)(=O)c3ccccc3F)c2)cc1OC,0.204

# Source: PubChem BioAssay AID485318 (Broad Institute, 2010)
